Some test systems named below: NCI-H23 lung; NCI-H226 lung; NCI-H322M lung; HOP-62 NSCLC; NCI-H460 lung; HOP-92 NSCLC; NCI-H522 lung; A549/ATCC NSCLC; 786-0 renal; COLO 205 colon; DU-145 prostate; K-562 leukemia; MALME-3M melanoma; MDA-MB-231 breast; RXF 393 renal; SF-268 CNS; SF-295 CNS; SF-539 CNS; UACC-257 melanoma; M14 melanoma.
Holding throughout (assay): NCI-60 one-dose screen, 48 h (100 = growth as untreated, 0 = no growth, -100 = all killed)
Conditions in all cases: 10 µM unless noted

Where “and” joins values, the source holds several entries; their conditions need not be identical. Identical values can stand only once. About 83,000 compounds went through this panel and 20% of them were active in at least one assay; those are over-represented in the sample as a whole.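 Cells were grown in 96-well plates and exposed to the test compound at a single concentration for 48 hours; results are reported as percent growth, with values below 10 considered active.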 Calls of active or inactive are those of the source.

Turning to `CC(=O)Nc1ccc(OC(C)=O)cc1`, the growth in the experiment with NCI-H23 lung is 12% (inactive) and 103% (inactive); in the experiment with NCI-H226 lung, 5.48% (active) and 98.2% (inactive); in the experiment with NCI-H322M lung, 29.5% (inactive) and 112% (inactive); in the experiment with HOP-62 NSCLC, 8.93% (active) and 111% (inactive); with NCI-H460 lung it was 2.3% (active) and 98.6% (inactive); with HOP-92 NSCLC, 102% (inactive). Besides, the growth in the experiment with NCI-H522 lung was -31.9% (active) and 105% (inactive); in the experiment on A549/ATCC NSCLC, 6.06% (active) and 102% (inactive); in the experiment on 786-0 renal it was 11.4% (inactive) and 99.9% (inactive); with COLO 205 colon it was -81.3% (active) and 108% (inactive); with DU-145 prostate, -16.4% (active) and 109% (inactive); in the experiment on K-562 leukemia, 8.26% (active) and 106% (inactive). The growth with MALME-3M melanoma is 44.4% (inactive) and 111% (inactive); in the experiment with MDA-MB-231 breast it was -20.3% (active) and 111% (inactive); in the experiment with RXF 393 renal it was -5.2% (active) and 95.3% (inactive); in the experiment with SF-268 CNS, 23.1% (inactive) and 103% (inactive); in the experiment with SF-295 CNS it was 9.59% (active) and 105% (inactive); with SF-539 CNS it was 2.32% (active) and 95.1% (inactive). Also, the growth was 55.4% (inactive) and 102% (inactive) with UACC-257 melanoma; 0.268% (active) and 103% (inactive) with M14 melanoma.
For the molecule `O=[N+]([O-])c1cccc2ccc(N/N=C/c3ccccc3O)nc12`, the growth in the experiment on NCI-H23 lung was 72.4% (inactive) and 98.3% (inactive); with NCI-H226 lung it was 83.4% (inactive) and 99.5% (inactive); in the experiment on NCI-H322M lung, 88.2% (inactive) and 94.8% (inactive); with HOP-62 NSCLC, 85% (inactive) and 97.9% (inactive); in the experiment with NCI-H460 lung, 91.9% (inactive) and 98.4% (inactive); in the experiment on HOP-92 NSCLC, 67.7% (inactive) and 77.7% (inactive). Further, the growth is 78.6% (inactive) and 89.2% (inactive) with NCI-H522 lung; 97.3% (inactive) and 90.9% (inactive) with A549/ATCC NSCLC; 102% (inactive) and 85.9% (inactive) with 786-0 renal; 68.1% (inactive) and 111% (inactive) in the experiment with COLO 205 colon; 88.7% (inactive) and 107% (inactive) in the experiment with DU-145 prostate; 19.9% (inactive) and 49.1% (inactive) in the experiment with K-562 leukemia. Further, the growth with MALME-3M melanoma was 96.2% (inactive) and 100% (inactive); with MDA-MB-231 breast, 72.6% (inactive) and 84.5% (inactive); with RXF 393 renal it was 84.6% (inactive); in the experiment on SF-268 CNS, 106% (inactive) and 99.2% (inactive); in the experiment with SF-295 CNS, 104% (inactive) and 102% (inactive); in the experiment on SF-539 CNS, 90.9% (inactive) and 101% (inactive). Moreover, the growth is 92.1% (inactive) and 85.4% (inactive) with UACC-257 melanoma; 88.9% (inactive) and 107% (inactive) in the experiment on M14 melanoma.
As for `Clc1ccc2sc(-c3ccccc3)nc2c1`, the growth in the experiment with NCI-H23 lung is 101% (inactive); in the experiment on NCI-H226 lung it was 82.2% (inactive); with NCI-H322M lung, 102% (inactive); in the experiment on HOP-62 NSCLC, 74.5% (inactive); in the experiment with NCI-H460 lung it was 80% (inactive); in the experiment on HOP-92 NSCLC, 105% (inactive). Also, the growth is 82.5% (inactive) with NCI-H522 lung; 71.4% (inactive) in the experiment on A549/ATCC NSCLC; 108% (inactive) in the experiment on 786-0 renal; 115% (inactive) with COLO 205 colon; 113% (inactive) with DU-145 prostate; 92.9% (inactive) in the experiment with K-562 leukemia. The growth was 104% (inactive) with MALME-3M melanoma; 80.3% (inactive) in the experiment with MDA-MB-231 breast; 103% (inactive) in the experiment on RXF 393 renal; 96% (inactive) with SF-268 CNS; 100% (inactive) with SF-295 CNS; 95.5% (inactive) with SF-539 CNS. In addition, the growth in the experiment with UACC-257 melanoma was 65.6% (inactive); in the experiment with M14 melanoma, 102% (inactive).
As to `CCn1c2ccc(N(C)C)cc2c2cc(N(C)C)ccc21`, the growth in the experiment with NCI-H23 lung was 92.1% (inactive); in the experiment with NCI-H226 lung it was 97.4% (inactive); with NCI-H322M lung it was 95.2% (inactive); in the experiment with HOP-62 NSCLC, 90.2% (inactive); in the experiment on NCI-H460 lung, 99.8% (inactive); with HOP-92 NSCLC it was 90.6% (inactive). Besides, the growth in the experiment with NCI-H522 lung was 77.3% (inactive); with A549/ATCC NSCLC, 85.7% (inactive); in the experiment on 786-0 renal it was 102% (inactive); with COLO 205 colon it was 46.8% (inactive); in the experiment with DU-145 prostate it was 108% (inactive); in the experiment on K-562 leukemia it was 90.6% (inactive). The growth in the experiment with MALME-3M melanoma is 111% (inactive); with MDA-MB-231 breast, 83.8% (inactive); in the experiment on RXF 393 renal, 97.3% (inactive); in the experiment with SF-268 CNS, 92.8% (inactive); in the experiment on SF-295 CNS it was 104% (inactive); in the experiment with SF-539 CNS, 100% (inactive). The growth with UACC-257 melanoma was 93% (inactive); with M14 melanoma, 102% (inactive).
`N=C(N)N1CCc2ccccc2C1`: the growth with NCI-H23 lung was 87.2% (inactive) and 106% (inactive); with NCI-H226 lung, 97.6% (inactive) and 108% (inactive); in the experiment on NCI-H322M lung it was 98.6% (inactive) and 116% (inactive); in the experiment on HOP-62 NSCLC, 93.1% (inactive) and 96.8% (inactive); in the experiment with NCI-H460 lung, 103% (inactive) and 95.5% (inactive); in the experiment on HOP-92 NSCLC, 156% (inactive). Moreover, the growth was 83.9% (inactive) and 118% (inactive) with NCI-H522 lung; 81.9% (inactive) and 96.9% (inactive) in the experiment with A549/ATCC NSCLC; 87.5% (inactive) and 112% (inactive) in the experiment on 786-0 renal; 100% (inactive) and 106% (inactive) in the experiment with COLO 205 colon; 105% (inactive) and 97.3% (inactive) with DU-145 prostate; 71.4% (inactive) and 108% (inactive) with K-562 leukemia. Further, the growth in the experiment with MALME-3M melanoma is 82% (inactive) and 110% (inactive); in the experiment with MDA-MB-231 breast it was 99% (inactive) and 103% (inactive); with RXF 393 renal, 97.2% (inactive) and 121% (inactive); in the experiment on SF-268 CNS it was 98.9% (inactive) and 97.3% (inactive); with SF-295 CNS, 88% (inactive) and 106% (inactive); in the experiment on SF-539 CNS, 104% (inactive) and 96.8% (inactive). Further, the growth with UACC-257 melanoma is 86.5% (inactive) and 95.4% (inactive); in the experiment on M14 melanoma, 93.2% (inactive) and 108% (inactive).
For `C(=N\OCCc1ccccc1)/c1ccccn1`, the growth in the experiment on NCI-H23 lung is 109% (inactive); in the experiment on NCI-H226 lung, 121% (inactive) and 108% (inactive); in the experiment with NCI-H322M lung, 138% (inactive) and 105% (inactive); with HOP-62 NSCLC, 127% (inactive); in the experiment with NCI-H460 lung, 103% (inactive) and 111% (inactive); in the experiment on HOP-92 NSCLC, 103% (inactive). Moreover, the growth is 112% (inactive) and 102% (inactive) in the experiment on NCI-H522 lung; 102% (inactive) and 101% (inactive) in the experiment with A549/ATCC NSCLC; 96.7% (inactive) and 97.1% (inactive) in the experiment with 786-0 renal; 135% (inactive) and 115% (inactive) in the experiment with COLO 205 colon; 111% (inactive) and 106% (inactive) with DU-145 prostate; 115% (inactive) in the experiment on K-562 leukemia. Also, the growth with MALME-3M melanoma is 153% (inactive) and 95.9% (inactive); in the experiment on MDA-MB-231 breast, 124% (inactive) and 112% (inactive); in the experiment on RXF 393 renal, 116% (inactive) and 119% (inactive); in the experiment with SF-268 CNS, 107% (inactive) and 105% (inactive); with SF-295 CNS, 96.6% (inactive); in the experiment on SF-539 CNS, 104% (inactive) and 93.6% (inactive). Moreover, the growth is 109% (inactive) and 104% (inactive) with UACC-257 melanoma; 115% (inactive) and 117% (inactive) with M14 melanoma.

Values taken from PubChem BioAssay (NCI).
